# Experimental data as given in ChEMBL document CHEMBL1961873, “Compounds: GSK PKIS; Assays: Nanosyn kinase panel” (2012).
# Assays:
# [1] = target: Serine/threonine-protein kinase 26 (Homo sapiens) (UniProt Q9P289); conditions: at 1 µM;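 also: mean inhibition of MST4 kinase activity, reported from the GSK PKIS inhibitor-set screening panel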
# [2] = target: Serine/threonine-protein kinase PAK 1 (Homo sapiens) (UniProt Q13153); conditions: at 0.1 µM
# [3] = target: Serine/threonine-protein kinase PAK 1 (Homo sapiens) (UniProt Q13153); conditions: at 1 µM
# [4] = target: Serine/threonine-protein kinase PAK 2 (Homo sapiens) (UniProt Q13177); conditions: at 0.1 µM
# Sequence of Serine/threonine-protein kinase PAK 2 (Homo sapiens) (Q13177 whole entry): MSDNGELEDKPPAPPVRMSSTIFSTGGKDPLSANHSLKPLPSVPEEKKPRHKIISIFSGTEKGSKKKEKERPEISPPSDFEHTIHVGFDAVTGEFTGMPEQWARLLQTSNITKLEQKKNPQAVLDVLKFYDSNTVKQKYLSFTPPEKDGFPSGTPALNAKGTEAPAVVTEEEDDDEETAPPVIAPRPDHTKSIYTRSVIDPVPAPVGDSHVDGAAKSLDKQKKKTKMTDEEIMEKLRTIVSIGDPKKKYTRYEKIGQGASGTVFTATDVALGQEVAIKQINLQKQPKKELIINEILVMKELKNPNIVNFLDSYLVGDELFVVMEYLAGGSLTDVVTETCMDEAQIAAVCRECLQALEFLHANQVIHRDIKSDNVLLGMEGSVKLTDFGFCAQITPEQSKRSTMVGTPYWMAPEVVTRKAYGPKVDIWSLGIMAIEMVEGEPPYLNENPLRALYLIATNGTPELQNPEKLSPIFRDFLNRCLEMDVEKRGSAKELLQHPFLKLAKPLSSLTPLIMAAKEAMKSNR
# [5] = target: Serine/threonine-protein kinase PAK 2 (Homo sapiens) (UniProt Q13177); conditions: at 1 µM
# [6] = target: Serine/threonine-protein kinase PAK 3 (Homo sapiens) (UniProt O75914); conditions: at 0.1 µM
# Sequence of Serine/threonine-protein kinase PAK 3 (Homo sapiens) (O75914 whole entry, looked up): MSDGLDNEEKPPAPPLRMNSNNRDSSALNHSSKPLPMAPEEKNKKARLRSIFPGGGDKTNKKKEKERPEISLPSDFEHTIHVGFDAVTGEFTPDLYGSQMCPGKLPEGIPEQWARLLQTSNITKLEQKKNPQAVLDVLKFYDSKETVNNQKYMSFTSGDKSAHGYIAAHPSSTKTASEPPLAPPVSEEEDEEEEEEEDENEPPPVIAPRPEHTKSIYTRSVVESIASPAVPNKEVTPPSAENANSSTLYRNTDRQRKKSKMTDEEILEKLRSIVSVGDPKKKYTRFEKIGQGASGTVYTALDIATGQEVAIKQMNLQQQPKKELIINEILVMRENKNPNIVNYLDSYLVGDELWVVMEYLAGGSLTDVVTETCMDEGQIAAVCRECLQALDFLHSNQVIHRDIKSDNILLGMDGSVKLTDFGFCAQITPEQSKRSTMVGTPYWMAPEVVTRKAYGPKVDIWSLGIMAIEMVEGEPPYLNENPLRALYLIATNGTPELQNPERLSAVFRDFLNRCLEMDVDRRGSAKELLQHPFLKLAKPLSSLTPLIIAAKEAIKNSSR
# [7] = target: Serine/threonine-protein kinase PAK 3 (Homo sapiens) (UniProt O75914); conditions: at 1 µM
# [8] = target: Serine/threonine-protein kinase PAK 5 (Homo sapiens) (UniProt Q9P286); conditions: at 0.1 µM
# Sequence of Serine/threonine-protein kinase PAK 5 (Homo sapiens) (Q9P286 whole entry, looked up): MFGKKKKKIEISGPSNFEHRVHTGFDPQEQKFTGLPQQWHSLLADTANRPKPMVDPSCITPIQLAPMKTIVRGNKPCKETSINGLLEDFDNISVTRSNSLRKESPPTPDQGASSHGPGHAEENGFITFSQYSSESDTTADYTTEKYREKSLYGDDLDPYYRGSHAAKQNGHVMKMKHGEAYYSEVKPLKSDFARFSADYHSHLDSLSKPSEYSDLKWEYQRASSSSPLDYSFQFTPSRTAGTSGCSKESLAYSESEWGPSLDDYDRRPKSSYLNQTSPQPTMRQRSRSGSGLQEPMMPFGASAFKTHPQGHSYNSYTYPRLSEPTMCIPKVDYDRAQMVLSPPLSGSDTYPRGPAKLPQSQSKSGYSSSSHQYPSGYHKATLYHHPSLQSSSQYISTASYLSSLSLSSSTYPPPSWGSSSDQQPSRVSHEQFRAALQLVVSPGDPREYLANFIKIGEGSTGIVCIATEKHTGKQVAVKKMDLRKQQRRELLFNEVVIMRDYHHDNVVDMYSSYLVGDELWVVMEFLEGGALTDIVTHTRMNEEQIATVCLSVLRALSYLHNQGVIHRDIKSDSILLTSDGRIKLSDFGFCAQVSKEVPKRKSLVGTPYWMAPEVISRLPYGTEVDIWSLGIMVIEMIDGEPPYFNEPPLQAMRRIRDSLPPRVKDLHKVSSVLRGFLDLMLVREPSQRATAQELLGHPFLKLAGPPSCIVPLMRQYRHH
# [9] = target: Serine/threonine-protein kinase PAK 5 (Homo sapiens) (UniProt Q9P286); conditions: at 1 µM
# [10] = target: Serine/threonine-protein kinase PAK 6 (Homo sapiens) (UniProt Q9NQU5); conditions: at 0.1 µM;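 also: mean PAK6 inhibition reported from the GSK PKIS screen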
# Sequence of Serine/threonine-protein kinase PAK 6 (Homo sapiens) (Q9NQU5 whole entry, looked up): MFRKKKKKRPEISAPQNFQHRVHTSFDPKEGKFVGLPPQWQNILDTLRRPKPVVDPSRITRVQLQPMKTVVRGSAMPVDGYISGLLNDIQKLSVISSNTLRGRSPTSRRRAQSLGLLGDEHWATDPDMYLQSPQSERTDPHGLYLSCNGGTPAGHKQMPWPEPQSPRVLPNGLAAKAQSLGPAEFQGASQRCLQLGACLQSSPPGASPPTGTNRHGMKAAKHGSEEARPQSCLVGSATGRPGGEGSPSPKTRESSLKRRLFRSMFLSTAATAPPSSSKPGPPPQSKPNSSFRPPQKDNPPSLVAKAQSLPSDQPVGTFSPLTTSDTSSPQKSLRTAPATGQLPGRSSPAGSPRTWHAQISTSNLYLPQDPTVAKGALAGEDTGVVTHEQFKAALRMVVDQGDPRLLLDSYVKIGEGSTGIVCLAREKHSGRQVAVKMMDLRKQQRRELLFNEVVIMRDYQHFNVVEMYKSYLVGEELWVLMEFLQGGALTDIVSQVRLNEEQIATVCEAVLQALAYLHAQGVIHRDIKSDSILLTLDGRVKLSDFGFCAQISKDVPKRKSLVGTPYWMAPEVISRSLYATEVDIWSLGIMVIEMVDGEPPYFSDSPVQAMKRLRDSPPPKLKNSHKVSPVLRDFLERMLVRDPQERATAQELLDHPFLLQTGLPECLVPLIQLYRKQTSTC
# Sequence of Serine/threonine-protein kinase 26 (Homo sapiens) (Q9P289 2-416 limits assumed): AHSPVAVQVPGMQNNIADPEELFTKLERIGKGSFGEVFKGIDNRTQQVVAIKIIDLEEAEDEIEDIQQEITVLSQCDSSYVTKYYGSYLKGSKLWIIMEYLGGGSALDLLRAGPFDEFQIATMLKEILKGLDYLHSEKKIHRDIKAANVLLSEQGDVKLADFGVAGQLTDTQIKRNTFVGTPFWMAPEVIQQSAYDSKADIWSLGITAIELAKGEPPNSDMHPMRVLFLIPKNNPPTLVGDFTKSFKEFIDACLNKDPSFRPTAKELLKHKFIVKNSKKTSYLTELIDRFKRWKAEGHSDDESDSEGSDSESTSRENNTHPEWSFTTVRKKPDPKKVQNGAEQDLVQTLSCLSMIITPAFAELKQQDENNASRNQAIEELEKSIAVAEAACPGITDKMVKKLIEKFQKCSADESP
# Sequence of Serine/threonine-protein kinase PAK 1 (Homo sapiens) (Q13153 whole entry): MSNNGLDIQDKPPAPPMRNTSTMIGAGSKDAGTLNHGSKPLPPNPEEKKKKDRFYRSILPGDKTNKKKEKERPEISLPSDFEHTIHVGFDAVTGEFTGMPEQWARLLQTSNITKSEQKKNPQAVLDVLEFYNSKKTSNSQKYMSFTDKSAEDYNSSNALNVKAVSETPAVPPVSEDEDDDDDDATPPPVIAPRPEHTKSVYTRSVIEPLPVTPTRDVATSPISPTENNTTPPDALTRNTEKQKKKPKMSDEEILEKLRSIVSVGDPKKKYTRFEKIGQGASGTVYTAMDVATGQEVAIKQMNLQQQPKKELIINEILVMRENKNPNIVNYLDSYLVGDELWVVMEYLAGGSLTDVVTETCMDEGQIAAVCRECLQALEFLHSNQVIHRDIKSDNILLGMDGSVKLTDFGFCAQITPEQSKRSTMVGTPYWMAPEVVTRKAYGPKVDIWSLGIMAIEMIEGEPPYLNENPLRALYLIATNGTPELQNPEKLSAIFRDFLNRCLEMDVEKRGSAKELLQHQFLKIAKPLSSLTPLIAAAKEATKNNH
SMILES,inhibition [1] [%],inhibition [2] [%],inhibition [3] [%],inhibition [4] [%],inhibition [5] [%],inhibition [6] [%],inhibition [7] [%],inhibition [8] [%],inhibition [9] [%],inhibition [10] [%]
CN1CCC(n2cnc(-c3ccc(F)cc3)c2-c2ccnc(N)n2)CC1,1.62,-0.17,3.27,0.07,-0.19,0.98,1.43,-5.17,3.69,-8.92
CNC(=O)c1cccc(C#Cc2cncnc2Nc2ccc(OCc3cccc(F)c3)c(Cl)c2)c1,4.41,2.05,1.45,0.68,1.72,-0.16,0.51,7.61,-2.53,9.54
COC(=O)c1sc(-n2cnc3cc(OC)c(OC)cc32)cc1OCc1ccccc1C(F)(F)F,0.54,7.38,9.12,1.91,1.84,3.84,4.18,-1.22,-4.74,-7.92
CC1=C(C(=O)Nc2cc(Cl)c3[nH]ncc3c2)C(c2ccc(C(F)(F)F)cc2)CC(=O)N1 (stereo not given),8.39,3.76,4.55,0.71,2.32,4.06,3.69,0.42,4.84,-4.08
COc1ccc(-c2nn3ncccc3c2-c2ccnc(Nc3ccc4c(c3)OCCO4)n2)cc1,0.26,3.86,-2.26,-0.29,0.11,1.09,1.51,-2.13,-5,1.12
Fc1ccc(-c2nn3ncccc3c2-c2ccnc(Nc3ccc4c(c3)OCCO4)n2)cc1,7.97,5.7,9.76,1.46,2.5,4.83,4.47,-1.83,-2.83,-0.14
c1ccc(-c2nc3n(c2-c2ccc4c(c2)OCO4)CCC3)nc1,-1.91,3.44,6.33,-0.09,-0.63,1.57,2.08,3.16,-0.63,4.69
CS(=O)(=O)CCNCc1ccc(-c2ccc3ncnc(Nc4ccc(OCc5ccccc5)c(C(F)(F)F)c4)c3c2)o1,-2.67,4.26,8.46,1.24,1.28,4.99,4.14,1.91,3.73,-5.25
Fc1cccc(COc2ccc(Nc3ncnc4sc(-c5ccco5)cc34)cc2Cl)c1,3.25,5.72,4.19,1.79,1.67,5.17,3.75,2.39,4.77,1.93
c1cc(-c2cnn3nc(N4CCOCC4)ccc23)nc(NC2CC2)n1,-4.91,-0.13,5.07,3.69,3.04,4.26,4.93,6.57,1.19,4.42
CCn1c(-c2nonc2N)nc2ccccc21,-1.31,5,6.81,3.34,2.08,1.86,4.13,5.02,8.78,0.13
COc1ccc(CNC(=O)c2ccc(-c3cc(-c4nnc(C)o4)ccc3C)cc2)cc1,4.31,5.02,5.86,0.61,0.95,1.81,3.19,8.37,8.19,5.26
CS(=O)(=O)CCNCc1coc(-c2ccc3ncnc(Nc4ccc(OCc5ccccc5)cc4)c3c2)c1,2.64,2.37,4.92,0.82,0.14,3.37,3.31,3.59,3.38,-4
Fc1ccc(-c2cc(-c3c[nH]nc3-c3ccccn3)ccn2)cc1,1.02,6.01,5.42,1.23,1.38,4.08,5.11,6.2,2.37,-1.74
O=C(O[C@H]1CN[C@H](C#Cc2cc3ncnc(Nc4ccc(Cc5ccccc5)cc4)c3s2)C1)N1CCOCC1,-0.68,0.1,2.79,0.85,0.99,3.06,2.95,0.53,0.17,-2.8
CCCN(CCS(C)(=O)=O)Cc1ccc(-c2ccc3ncnc(Nc4ccc(OCc5cccc(F)c5)c(Cl)c4)c3c2)o1,2.97,5.02,3.91,0.72,0.92,1.58,2.05,3.25,9.68,-9.75
COc1cc(Nc2nccc(Nc3ccc4c(C)n[nH]c4c3)n2)cc(OC)c1OC,3,2.19,7.51,0.97,3.21,2.53,5.23,1.57,15.3,-4.29

SMILES,inhibition [1] [%],inhibition [2] [%],inhibition [3] [%],inhibition [4] [%],inhibition [5] [%],inhibition [6] [%],inhibition [7] [%],inhibition [8] [%],inhibition [9] [%],inhibition [10] [%]
NS(=O)(=O)c1ccc(N/N=C2\C(=O)Nc3ccc4ncccc4c32)cc1,72.5,5.44,7.55,1.04,3.9,2.76,3.77,-1.93,3.21,-4.05
CCc1nn2ncccc2c1-c1ccnc(NC2CC2)n1,1.56,3.36,4.68,1.85,1.62,3.09,3.37,-2.62,0.37,-9.47
CCn1c(-c2nonc2N)nc2cnc(Oc3cccc(NC(=O)c4ccc(N(C)C)cc4)c3)cc21,0.84,3.97,6.82,0.04,0.22,1.76,2.25,2.13,-2.93,2.57
Nc1nc(-c2cccc(Cl)c2)c(-c2ccc3ncccc3n2)s1,-1.1,6.12,6.28,2.17,1.78,3.01,6.05,1.62,-3.64,3.19
COc1ccc(-c2cc3c(N)ncnc3o2)cc1,0.97,-2.64,-0.27,-2.02,-0.84,-1.87,-1.01,-1.3,-1.65,-8.16
COc1cc2c(cc1Nc1nc(Nc3ccsc3C(N)=O)c3cc[nH]c3n1)N(C(=O)CN(C)C)CCC2(C)C,0.56,8.7,7.09,2.44,3.48,5.68,5.85,-2.38,-3.07,-6.17
CCN1CCC(CC(=O)Nc2n[nH]c3nnc(-c4cccc(F)c4F)cc23)CC1,1.9,3.95,4.17,2.09,0.33,3.91,1.02,2,0.92,4.45
CCNC(=O)O[C@H]1CN[C@H](C#Cc2cc3ncnc(Nc4ccc(OCc5cccc(F)c5)c(Cl)c4)c3s2)C1,-0.79,1.87,8.64,1.21,1.91,3.71,3.15,5.88,2.54,8.13
Cc1ccc(O)cc1Nc1ccnc2cc(-c3ccccn3)ccc12,-0.53,7.92,8.64,3.37,2.71,4.92,5,3.23,0.07,4.84
NC(=O)c1sc(-n2cnc3ccc(C(F)(F)F)cc32)cc1OCc1ccccc1Br,0.41,5.7,7.84,0.77,1.46,3.71,3.48,1.98,3.21,-5.11
[O-][S+]1CCN(Cc2ccc(-c3ccc4ncnc(Nc5ccc(OCc6cccc(F)c6)c(Cl)c5)c4c3)o2)CC1,2.07,8.29,11.2,2.04,2.89,6.22,5.6,3.4,2.31,-2.88
COc1cccc(-c2c[nH]c3c(N/N=C/c4ccncc4)ncnc23)c1,20.3,2.35,1.11,0.94,0.74,1.83,2.84,0.46,0.73,5.9
Nc1nc(-c2ccc(F)cc2)c(-c2ccc3ncccc3n2)s1,9.07,6.29,6.35,1.67,2.07,5.1,5.56,2.84,4.21,1.6
COc1ccc(-c2oc3ncnc(N)c3c2-c2ccc(NC(=O)Nc3cc(C(F)(F)F)ccc3F)cc2)cc1,0.01,6.65,5.48,3.2,3.66,4.72,4.39,16.8,0.17,2.23
CNC(=O)c1cc(-c2ccc(F)cc2)cc(-c2ccc(S(=O)(=O)N3CCCC3)cc2)c1N,-1.61,3.68,9.51,1.46,0.63,3.43,5.29,2.26,3.67,-9.04
COc1cc2ncn(-c3cc(OCc4ccccc4C(F)(F)F)c(C(=O)N(C)C)s3)c2cc1OC,3.36,-0.17,-2.04,-1.09,-0.86,-0.48,-0.61,-6.21,0.3,-7.29
